In paper PMC4081100, “A DNA-binding-site landscape and regulatory network analysis for NAC transcription factors in Arabidopsis thaliana” one finds binding signal data, which are given here for eleven sequences.

Holding throughout (assay): universal protein binding microarray (PBM); transcription factors of Arabidopsis thaliana; high values mean tight binding
Test [1] has as its target GST-NTL6(1-168) (Arabidopsis thaliana, UniProt Q9SCK6 1-168). Particulars: protein: recombinant; tags: GST; chain copies: 2; dsDNA, one strand shown. Summed up:
(§1)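 Each value is a normalised enrichment score (E-score) describing binding. The GST-tagged proteins, NAC-domain, full-length or DNA-binding-domain, were induced in cells (zinc-finger proteins with zinc acetate added) and purified on glutathione–Sepharose 4B. They were applied at 200 to 500 nM final, in duplicate, to double-stranded custom all-10-mer Agilent 4 × 180K arrays, and gapped and ungapped 8-mers were scored.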

The target of test [2] is T1, GST-ANAC019 NAC domain (Arabidopsis thaliana, UniProt Q9C932 14-162).
T1 sequence: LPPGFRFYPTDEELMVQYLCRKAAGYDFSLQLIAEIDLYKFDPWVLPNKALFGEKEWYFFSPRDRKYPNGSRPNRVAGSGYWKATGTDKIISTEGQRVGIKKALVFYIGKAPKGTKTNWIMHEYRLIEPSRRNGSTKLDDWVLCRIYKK
Particulars: protein: recombinant; tags: GST; chain copies: 2; dsDNA, one strand shown. In outline:
as §1

For test [3], the target named is T2, GST-ANAC055(1-171) (Arabidopsis thaliana, UniProt Q9LDY8 1-171).
T2 sequence: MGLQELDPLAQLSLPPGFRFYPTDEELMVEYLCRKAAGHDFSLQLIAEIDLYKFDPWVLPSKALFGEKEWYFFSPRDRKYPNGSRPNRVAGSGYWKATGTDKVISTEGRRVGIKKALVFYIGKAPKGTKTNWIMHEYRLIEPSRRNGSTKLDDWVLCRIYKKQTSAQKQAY
Particulars: protein: recombinant; tags: GST; chain copies: 2; dsDNA, one strand shown. Summed up:
as §1

Test [4] deals with T3, GST-NAP(1-166) (Arabidopsis thaliana, UniProt O49255 1-166).
T3 sequence: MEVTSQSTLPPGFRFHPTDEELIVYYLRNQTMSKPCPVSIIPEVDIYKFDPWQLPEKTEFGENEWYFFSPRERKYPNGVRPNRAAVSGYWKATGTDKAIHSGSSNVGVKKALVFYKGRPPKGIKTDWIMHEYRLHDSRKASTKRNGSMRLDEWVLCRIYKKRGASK
Particulars: protein: recombinant; tags: GST; chain copies: 2; dsDNA, one strand shown. In outline: as §1

Test [5] addresses T4, GST-NTL8 NAC domain (Arabidopsis thaliana, UniProt Q9XIN7 14-156).
T4 sequence: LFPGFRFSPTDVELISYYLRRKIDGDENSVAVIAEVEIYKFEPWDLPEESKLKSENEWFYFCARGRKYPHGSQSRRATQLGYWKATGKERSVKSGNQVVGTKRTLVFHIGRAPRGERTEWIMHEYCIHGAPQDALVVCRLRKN
Particulars: protein: recombinant; tags: GST; chain copies: 2; dsDNA, one strand shown. In outline:
as §1

Test [6] has as its target T5, GST-SND1(1-203) (Arabidopsis thaliana, UniProt Q9LPI7 1-203).
T5 sequence: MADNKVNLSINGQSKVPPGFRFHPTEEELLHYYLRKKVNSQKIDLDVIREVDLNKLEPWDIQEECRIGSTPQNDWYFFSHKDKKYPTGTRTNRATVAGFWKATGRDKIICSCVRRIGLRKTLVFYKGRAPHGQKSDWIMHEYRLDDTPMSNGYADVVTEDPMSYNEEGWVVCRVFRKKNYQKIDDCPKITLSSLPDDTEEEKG
As to conditions: protein: recombinant; tags: GST; chain copies: 2; dsDNA, one strand shown. In outline: as §1

In test [7] the target is T6, GST-VND7 NAC domain (Arabidopsis thaliana, UniProt Q9C8W9 9-158).
T6 sequence: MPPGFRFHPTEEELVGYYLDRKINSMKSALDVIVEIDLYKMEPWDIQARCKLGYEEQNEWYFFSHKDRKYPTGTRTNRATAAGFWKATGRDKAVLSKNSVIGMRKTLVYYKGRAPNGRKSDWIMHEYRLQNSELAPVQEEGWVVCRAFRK
Particulars: protein: recombinant; tags: GST; chain copies: 2; dsDNA, one strand shown. In outline: as §1

The target in test [8] is T7, GST-ANAC092(1-285) full length (Arabidopsis thaliana, UniProt Q9FKA0 1-285).
T7 sequence: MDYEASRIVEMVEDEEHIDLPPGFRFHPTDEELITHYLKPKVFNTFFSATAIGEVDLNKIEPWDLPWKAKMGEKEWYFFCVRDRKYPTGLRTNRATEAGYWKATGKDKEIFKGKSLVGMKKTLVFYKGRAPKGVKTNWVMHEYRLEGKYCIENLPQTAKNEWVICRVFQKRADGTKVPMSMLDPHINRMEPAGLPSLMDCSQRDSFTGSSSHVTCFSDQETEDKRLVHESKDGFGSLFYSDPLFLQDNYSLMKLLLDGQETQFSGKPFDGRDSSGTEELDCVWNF
As to conditions: protein: recombinant; tags: GST; chain copies: 2; dsDNA, one strand shown. Summed up:
as §1

Test [9] deals with T8, GST-NST2(1-184) (Arabidopsis thaliana, UniProt Q9M274 1-184).
T8 sequence: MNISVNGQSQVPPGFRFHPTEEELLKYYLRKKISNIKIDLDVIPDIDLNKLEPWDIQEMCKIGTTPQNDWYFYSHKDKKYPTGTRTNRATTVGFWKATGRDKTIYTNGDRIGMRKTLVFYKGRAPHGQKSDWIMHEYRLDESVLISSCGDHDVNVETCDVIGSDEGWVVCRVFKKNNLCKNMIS
As to conditions: protein: recombinant; tags: GST; chain copies: 2; dsDNA, one strand shown. In outline:
as §1

The target of test [10] is GST-WRKY1(266-371) (Arabidopsis thaliana, UniProt Q9SI37 266-371). As to conditions: protein: recombinant; tags: GST; dsDNA, one strand shown. Summed up:
as §1

The target in test [11] is T9, GST-ANAC092(1-176) (Arabidopsis thaliana, UniProt Q9FKA0 1-176).
T9 sequence: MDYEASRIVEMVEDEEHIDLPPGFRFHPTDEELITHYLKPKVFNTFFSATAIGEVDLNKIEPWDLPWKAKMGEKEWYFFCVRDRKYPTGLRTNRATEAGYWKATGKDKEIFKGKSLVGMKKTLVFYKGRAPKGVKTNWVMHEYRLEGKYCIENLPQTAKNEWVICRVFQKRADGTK
Particulars: protein: recombinant; tags: GST; chain copies: 2; dsDNA, one strand shown. Summed up: as §1

Test [12] has as its target T10, GST-ATAF1 NAC domain (Arabidopsis thaliana, UniProt Q39013 7-158).
T10 sequence: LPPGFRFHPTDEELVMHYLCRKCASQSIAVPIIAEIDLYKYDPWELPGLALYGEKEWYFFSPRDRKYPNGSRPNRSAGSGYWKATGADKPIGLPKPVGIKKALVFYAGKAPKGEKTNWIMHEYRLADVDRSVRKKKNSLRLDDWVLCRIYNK
Particulars: protein: recombinant; tags: GST; chain copies: 2; dsDNA, one strand shown. Summed up: as §1

Chain of GST-NTL6(1-168) (Q9SCK6 1-168): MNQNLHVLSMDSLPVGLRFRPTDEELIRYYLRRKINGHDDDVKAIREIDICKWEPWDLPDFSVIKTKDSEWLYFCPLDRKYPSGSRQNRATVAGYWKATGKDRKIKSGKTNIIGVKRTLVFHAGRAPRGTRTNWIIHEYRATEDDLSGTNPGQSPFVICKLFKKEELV
Chain of GST-WRKY1(266-371) (Q9SI37 266-371): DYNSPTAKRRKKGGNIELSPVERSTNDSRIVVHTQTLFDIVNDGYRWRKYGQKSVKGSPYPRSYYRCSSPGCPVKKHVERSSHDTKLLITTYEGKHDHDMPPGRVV

On to AAACCCTC, for which the binding signal in test [1] came out at 0.141 E-score; in test [2] it was 0.0591 E-score; in test [3], 0.134 E-score; in test [4], 0.0744 E-score; in test [5], 0.414 E-score; in [6], 0.101 E-score. Also, the binding signal in test [7] was determined as 0.1 E-score.
On to GCGTCAAA, for which the binding signal in [8] was 0.0819 E-score; in test [9], 0.052 E-score; in test [5], 0.0775 E-score; in [6], 0.0924 E-score; in [7], 0.0799 E-score; in [10], 0.409 E-score.
Regarding AGCTTTCC, the binding signal came to 0.171 E-score in test [11]; 0.233 E-score in [1]; 0.126 E-score in test [2]; 0.111 E-score in [3]; 0.133 E-score in test [8]; 0.434 E-score in [5]. The results for the binding signal in test [6] and in test [7] were 0.123 E-score and 0.116 E-score, respectively.
As to GAAGAAAC, the binding signal is 0.203 E-score in [11]; 0.295 E-score in test [1]; 0.123 E-score in [2]; 0.168 E-score in test [3]; 0.194 E-score in test [12]; 0.0911 E-score in [8]. The binding signal in [9] is 0.197 E-score; in test [5], 0.423 E-score; in test [6] it was 0.126 E-score; in test [7], 0.0868 E-score.
In the case of CGAAGCAA, the binding signal turned out to be 0.243 E-score in test [11]; 0.325 E-score in [1]; 0.271 E-score in [8]; 0.208 E-score in test [9]; 0.339 E-score in test [5]; 0.427 E-score in test [6]. Besides, in test [7], the binding signal worked out at 0.169 E-score.
AAGAAACC: the binding signal in test [11] was 0.246 E-score; in test [1], 0.261 E-score; in test [2], 0.0937 E-score; in test [3], 0.135 E-score; in test [12], 0.177 E-score; in test [8] it was 0.311 E-score. Also, the binding signal came to 0.265 E-score in test [9], 0.435 E-score in test [5], 0.216 E-score in test [6] and 0.139 E-score in [7].
Turning to AGGGTAAA, the binding signal in test [11] amounted to 0.1 E-score; in test [1], 0.0852 E-score; in [3], 0.0614 E-score; in test [8], 0.0699 E-score; in test [4], 0.0883 E-score; in [9] it was 0.14 E-score. The binding signal in [5] worked out at 0.429 E-score; in test [6] it was 0.153 E-score; in [7] it was 0.108 E-score.
TGAAGGAA: the binding signal in test [11] was 0.108 E-score; in test [1] it was 0.379 E-score; in [2], 0.0877 E-score; in test [3] it was 0.0856 E-score; in [12] it was 0.0713 E-score; in test [8] it was 0.0772 E-score. Further, the binding signal in test [9] was found to be 0.197 E-score; in [5] it was 0.469 E-score; in [6], 0.342 E-score; in [7], 0.0645 E-score.
With ACGCTTCC, the binding signal in test [11] is 0.334 E-score; in test [1], 0.0789 E-score; in test [2], 0.171 E-score; in test [3] it was 0.106 E-score; in test [12], 0.139 E-score; in test [8], 0.402 E-score. Moreover, the binding signal came out at 0.0721 E-score in [4], 0.206 E-score in [9], 0.296 E-score in test [6] and 0.151 E-score in test [7].
Turning to CCCCACCC, the binding signal was determined as 0.209 E-score in [11]; 0.274 E-score in [1]; 0.177 E-score in test [2]; 0.0515 E-score in [3]; 0.234 E-score in [12]; 0.278 E-score in test [8]. In addition, the binding signal came to 0.182 E-score in [9], 0.277 E-score in test [5], 0.272 E-score in [6] and 0.171 E-score in test [7].
Consider TGACTTAA, for which the binding signal in [1] was 0.342 E-score; in test [12], 0.107 E-score; in [8], 0.102 E-score; in test [9] it was 0.183 E-score; in test [6] it was 0.249 E-score; in [7], 0.089 E-score. Besides, in [10], the binding signal was 0.427 E-score.
